Screening data as filed in PubChem.
The list is not random: actives were taken first. Their share in the collection is about 3.1%.
FAS-TE inh = FAS thioesterase domain inhibitors, primary screen, biochemical, fluorescence intensity, uHTS; Fatty acid synthase (Homo sapiens), P49327; recombinant FAS-TE, OMFH fluorogenic substrate, fluorescence endpoint; inhibition, % at 15 µM; 360,000 compounds, 0.67% hits;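 active means compounds whose normalised, plate-corrected inhibition of enzyme fluorescence in the single-dose primary screen is 50% or more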
NadD block = inhibitors of S. aureus NadD, primary screen, biochemical, colorimetric, uHTS. Nicotinate-nucleotide adenylyltransferase NadD (Staphylococcus aureus N315). purified NadD enzyme, colorimetric absorbance read-out. inhibition, % at 20 µM. 360,000 compounds, 0.78% hits. AID 602399, 2012; in the data active means inhibition above about 26%
Mot1-301 SUMO = yeast Mot1-301 growth rescue at high temperature, primary screen, SUMOylation pathway inhibitor project, S. cerevisiae, ATP luminescence, 38.5C; S. cerevisiae Mot1-301 growth rescue; percent above DMSO median, 100 means doubled; growth rescue, % at 18.8 µM; 320,000 compounds, 1% hits;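 active means every valid replicate shows activation above 250% relative to neutral control wells; inactive means the rest, any valid replicate at or below 250%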
Calb FLC = C. albicans growth inhibition with fluconazole, primary screen, CaCi-2 strain, Alamar Blue fluorescence; C. albicans CaCi-2 (fluconazole-resistant clinical isolate) + fluconazole, 48 h; growth inhibition, % (test concentration not listed); 300,000 compounds, 0.57% hits; AID 1979, 2009;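 active means growth inhibition above about 58% in most replicates, limit read from the data, passing the limit was not always enough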;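 further: all wells also contain fluconazole at 8 µg/ml as a sub-toxic cotreatment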
ATG4B inh = ATG4B protease inhibitors, primary screen, biochemical, fluorescence, uHTS; Cysteine protease ATG4B (Homo sapiens), Q9Y4P1; ATG4B cleavage of LC3-PLA2, NBD-HPC fluorescence, 1 h; inhibition, % at 8.33 µM; 340,000 compounds, 0.51% hits; AID 504462, 2011; in the data active means inhibition above about 40%
Target sequence (Q9Y4P1 whole entry, looked up): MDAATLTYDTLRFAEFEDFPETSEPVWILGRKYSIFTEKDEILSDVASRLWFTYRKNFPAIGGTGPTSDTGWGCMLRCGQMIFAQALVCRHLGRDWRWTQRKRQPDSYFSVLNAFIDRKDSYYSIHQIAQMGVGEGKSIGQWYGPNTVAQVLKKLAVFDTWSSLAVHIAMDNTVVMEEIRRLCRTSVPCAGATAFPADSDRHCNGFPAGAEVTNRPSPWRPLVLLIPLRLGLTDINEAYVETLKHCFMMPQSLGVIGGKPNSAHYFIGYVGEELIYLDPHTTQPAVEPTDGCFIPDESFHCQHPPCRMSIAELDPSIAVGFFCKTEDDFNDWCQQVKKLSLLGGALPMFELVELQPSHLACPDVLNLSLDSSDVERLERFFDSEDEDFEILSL
FAS-TE conf = FAS thioesterase domain inhibitors, confirmation, biochemical, fluorescence intensity, single concentration; shares compounds with FAS-TE inh; recombinant FAS-TE, OMFH fluorogenic substrate; inhibition, % at 15 µM; 2,300 compounds, 45% hits; AID 624325, 2012;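 active means compounds inhibiting the enzyme by at least 50% at 15 µM in any one of the replicates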
NadD inh conf = inhibitors of S. aureus NadD, confirmation, biochemical, colorimetric, single concentration; shares compounds with NadD block; purified S. aureus NadD, colorimetric enzyme assay; inhibition, % at 20 µM; 2,000 compounds, 13% hits; AID 624309, 2012; in the data active means inhibition mostly above about 42%, no sharp cut-off; inactive means mostly below about 42%
Numbers stand for hits.

How did O=C1C(Cc2ccccc2)Nc2ncnc(N3CCN(c4ccccc4)CC3)c2N1Cc1ccc(Cl)cc1 (stereo not given) do in these assays?
FAS-TE inh: 84; NadD block: 41; Mot1-301 SUMO: inactive; Calb FLC: inactive; ATG4B inh: inactive; FAS-TE conf: inactive; NadD inh conf: inactive

Results for O=C(Nc1nc2cc(Cl)ccc2s1)C1CCCN(S(=O)(=O)c2cccc3cccnc23)C1 (stereo not given) ?
FAS-TE inh: 69; NadD block: 36; Mot1-301 SUMO: inactive; Calb FLC: inactive; ATG4B inh: inactive; FAS-TE conf: inactive; NadD inh conf: inactive

How did C/C(=N\Nc1ccc([N+](=O)[O-])cc1)c1ccc(N)cc1 do in these assays?
FAS-TE inh: inactive; NadD block: inactive; Mot1-301 SUMO: inactive; Calb FLC: inactive; ATG4B inh: inactive

Results for COc1ccc(-c2ccc3c(c2)S(=O)(=O)c2cccc(C(=O)N4CCN(c5c(Cl)cncc5Cl)CC4)c2C3=O)cc1OC ?
FAS-TE inh: 68; NadD block: 44; Mot1-301 SUMO: inactive; ATG4B inh: inactive; FAS-TE conf: inactive; NadD inh conf: inactive

What do the screens show for `CCCS(=O)(=O)NC(=O)C1(C)CCN(C(=O)c2ccccc2OC(C)=O)C1` (stereo not given)?
FAS-TE inh: inactive; NadD block: inactive

What do the screens show for `Cc1ccc(N(CC(=O)NC2CCCC2)C(=O)CCCC(=O)Nc2ccccn2)cc1C`?
FAS-TE inh: inactive; NadD block: inactive; Mot1-301 SUMO: inactive; Calb FLC: inactive; ATG4B inh: inactive

What do the screens show for `O=C(CSc1nc(=O)n2ccccc2n1)N1N=C(c2cccs2)CC1c1ccc(F)cc1` (stereo not given)?
FAS-TE inh: inactive; NadD block: inactive; Calb FLC: inactive; ATG4B inh: inactive

Results for COc1cccc(-n2c(C)c3c(OC)cccc(=O)c3c2C)c1 ?
FAS-TE inh: inactive; NadD block: inactive; Mot1-301 SUMO: inactive; Calb FLC: inactive; ATG4B inh: inactive

How did COc1cccc(-n2c(SCC(=O)Nc3sc4c(c3C(N)=O)CCC4)nc3ccccc3c2=O)c1 do in these assays?
FAS-TE inh: 77; NadD block: 32; Calb FLC: inactive; ATG4B inh: inactive; FAS-TE conf: inactive; NadD inh conf: inactive

What do the screens show for `Cc1c([N+](=O)[O-])cc(S(=O)(=O)Nc2ccc(-c3ccc(N4CCCC4)nn3)cc2)cc1[N+](=O)[O-]`?
FAS-TE inh: 87.1; NadD block: 56.8; Mot1-301 SUMO: inactive; Calb FLC: inactive; ATG4B inh: inactive; FAS-TE conf: 90.2; NadD inh conf: inactive

How did CN(C)S(=O)(=O)c1ccc(C(=O)Nc2cc(S(=O)(=O)Nc3ccccc3Cl)ccc2N2CCCCC2)cc1 do in these assays?
FAS-TE inh: 73; NadD block: 29; Mot1-301 SUMO: inactive; Calb FLC: inactive; ATG4B inh: inactive; FAS-TE conf: inactive; NadD inh conf: inactive

What do the screens show for `Cc1ccc(/C=N/NC(=O)CSc2nc3ccccc3c(=O)n2-c2ccccc2C)s1`?
FAS-TE inh: 51; NadD block: 50; Mot1-301 SUMO: inactive; Calb FLC: inactive; ATG4B inh: inactive; FAS-TE conf: inactive; NadD inh conf: inactive

How did CCCn1c(N)c(N(CCOC)C(=O)COC(=O)COc2c(C)cc(C)cc2C)c(=O)[nH]c1=O do in these assays?
FAS-TE inh: inactive; NadD block: inactive

What do the screens show for `Cc1nc(/N=C(\N)NC(=O)N2c3ccccc3Sc3ccccc32)nc2ccccc12`?
FAS-TE inh: 67.9; NadD block: 30.6; Mot1-301 SUMO: inactive; ATG4B inh: inactive; FAS-TE conf: inactive; NadD inh conf: inactive

Results for O=C(N/N=C/c1ccccc1)c1n[nH]c2c1CCCC2 ?
FAS-TE inh: inactive; NadD block: inactive; Mot1-301 SUMO: inactive; Calb FLC: inactive; ATG4B inh: inactive

How did CC(=O)Nc1ccc(S(=O)(=O)N2CCC(N3CCCCC3)CC2)cc1 do in these assays?
FAS-TE inh: inactive; NadD block: inactive; Mot1-301 SUMO: inactive; Calb FLC: inactive; ATG4B inh: inactive

Results for O=[N+]([O-])c1ccc(Cl)c(S(=O)(=O)Nc2cccc(-c3ccc(N4CCCC4)nn3)c2)c1 ?
FAS-TE inh: 58.0; NadD block: 62.8; Mot1-301 SUMO: inactive; Calb FLC: inactive; ATG4B inh: inactive; FAS-TE conf: 65.7; NadD inh conf: 51.5

How did C[C@@H]1CCCCO[C@H](CN(C)S(=O)(=O)c2ccc(F)cc2)[C@@H](C)CN([C@H](C)CO)C(=O)c2cc(NC(=O)Nc3ccc(C(F)(F)F)cc3)ccc2O1 do in these assays?
FAS-TE inh: 74; NadD block: 35; FAS-TE conf: inactive; NadD inh conf: inactive

What do the screens show for `O=C1N[C@@H](Cc2ccccc2)C(=O)N2[C@H]1C[C@]1([C@]34C[C@H]5C(=O)N[C@@H](Cc6ccccc6)C(=O)N5[C@H]3N(S(=O)(=O)c3ccccc3)c3ccccc34)c3ccccc3N(S(=O)(=O)c3ccccc3)[C@H]21`?
FAS-TE inh: 76.7; NadD block: 38.4; Mot1-301 SUMO: inactive; Calb FLC: inactive; ATG4B inh: inactive; FAS-TE conf: inactive; NadD inh conf: inactive

How did Cc1ccc(S(=O)(=O)/C(C#N)=C/c2c(N3CCN(Cc4ccccc4)CC3)nc3ccccn3c2=O)cc1 do in these assays?
FAS-TE inh: 81; NadD block: 47; Mot1-301 SUMO: inactive; Calb FLC: inactive; ATG4B inh: inactive; FAS-TE conf: inactive; NadD inh conf: inactive

Results for O=C(NCCCNC(=O)c1cnccn1)c1ccc(Br)cc1 ?
FAS-TE inh: inactive; NadD block: inactive; Mot1-301 SUMO: inactive; Calb FLC: inactive; ATG4B inh: inactive

How did CCOC(=O)C1=C(c2ccccc2)NC(SCC(=O)Nc2ccc(C)cc2)=C(C#N)C1c1ccco1 (stereo not given) do in these assays?
FAS-TE inh: inactive; NadD block: inactive; Mot1-301 SUMO: inactive; Calb FLC: inactive; ATG4B inh: inactive

What do the screens show for `CC1Cc2ccccc2N1C(=O)CSc1nc2cc3c(cc2cc1C#N)OCO3` (stereo not given)?
FAS-TE inh: 73.8; NadD block: 35.1; Mot1-301 SUMO: inactive; ATG4B inh: inactive; FAS-TE conf: inactive; NadD inh conf: inactive

What do the screens show for `CCOCCCNC(=O)c1cn(CC)c2ccc(S(=O)(=O)N(C)C3CCCCC3)cc2c1=O`?
FAS-TE inh: inactive; NadD block: inactive; Mot1-301 SUMO: inactive; Calb FLC: inactive; ATG4B inh: inactive
